For 39 compounds, Potency and activity change, negative = inhibition results are on record in PubChem BioAssay (Tox21).

Results filed as inconclusive are left out. Where a call stands in place of a potency, no number is given. Calls of active or inactive are those of the source. Calls follow the shape of the full dose curve.

For the first assay, the target named is Acetylcholinesterase (Homo sapiens) (UniProt P22303). As to the kind of experiment: Acetylcholinesterase (AChE) small molecule antagonists: fluorescence cell-based qHTS assay (AID 1347398). Also: nearly all actives have a fitted effect of over 50% in size. To be noted: SH-SY5Y cells; Potency: AChE activity; outcome: AChE activity; series mostly up to 115 µM. Summed up: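 Thiocholine generated from acetylthiocholine by SH-SY5Y cell AChE is detected with Thiolite Green (Ex/Em 490/520 nm) after 40 min at room temperature, following 30 min compound pretreatment at 37 C.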
Chain of Acetylcholinesterase (Homo sapiens) (P22303 whole entry, looked up): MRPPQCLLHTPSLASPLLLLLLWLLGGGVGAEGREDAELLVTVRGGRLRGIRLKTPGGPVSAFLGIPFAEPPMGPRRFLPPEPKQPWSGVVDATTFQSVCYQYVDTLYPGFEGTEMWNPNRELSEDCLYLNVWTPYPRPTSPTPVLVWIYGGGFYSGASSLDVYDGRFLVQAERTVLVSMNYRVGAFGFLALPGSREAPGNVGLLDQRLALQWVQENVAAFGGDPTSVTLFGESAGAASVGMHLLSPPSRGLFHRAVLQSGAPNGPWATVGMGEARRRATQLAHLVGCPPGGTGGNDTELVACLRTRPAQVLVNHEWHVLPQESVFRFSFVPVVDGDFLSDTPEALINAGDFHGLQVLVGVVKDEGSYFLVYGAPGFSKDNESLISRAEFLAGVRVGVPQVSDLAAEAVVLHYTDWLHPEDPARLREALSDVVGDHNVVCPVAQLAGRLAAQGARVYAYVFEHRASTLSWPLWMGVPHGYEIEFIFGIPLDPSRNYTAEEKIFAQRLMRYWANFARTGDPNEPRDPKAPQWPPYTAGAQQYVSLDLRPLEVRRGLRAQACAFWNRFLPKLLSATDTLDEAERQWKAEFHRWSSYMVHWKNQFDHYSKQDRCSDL
On the technique in general: In qHTS, concentration-response curves come from the screen itself.
Take `Clc1ccnc(Cl)n1`: the Potency result is “inactive”.

As to `CCCC(=O)C(CC)Sc1ccoc1C` (stereo not drawn), the Potency result is “inactive”.

`c1ccc(CNCc2ccccc2)cc1`: the Potency result was “inactive”.

In the case of `COC(=O)/C=C(/C)N`, the Potency entry is “inactive”.

Regarding `NNC(=O)CCCCC(=O)NN`, the Potency result is “inactive”.

For the compound `C#C[C@]1(OC(C)=O)CC[C@H]2[C@@H]3CCC4=C/C(=N/O)CC[C@@H]4[C@H]3CC[C@@]21CC`, the Potency result was “inactive”.

With `CC(=O)c1c(C)cc(C(C)(C)C)cc1C`, the Potency entry was “inactive”.

In the case of `C/C(=C\C(C)CC(C)CC(C)C)C1CC(=O)OC1=O` (stereo not drawn), the Potency entry is “inactive”.

Regarding `CCCCCCCCCCCCCCCCCO`, the activity change, negative = inhibition was 0.561% [at 23.8 µM] (inactive).

Consider `c1ccc(-c2nc[nH]c2-c2ccccc2)cc1`, for which the Potency result was “inactive”.

Consider `CN(C)CCc1c[nH]c2ccc(CS(=O)(=O)N3CCCC3)cc12`, for which the Potency entry is “inactive”.

`CC(C)c1ccc2c(c1)CC[C@H]1[C@](C)(CN)CCC[C@]21C`: the Potency entry is “inactive”.

As to `CC1=C(/C=C/C(C)=C/C=C/C(C)=C\C(=O)O)C(C)(C)CCC1`, the Potency result is “inactive”.

In the case of `C1CCC2(CCCCO2)OC1`, the Potency entry is “inactive”.

For `Cc1occc(=O)c1OC(=O)C(C)C`, the Potency entry is “inactive”.

As to `CCOC(=O)COC(=O)c1cc(Oc2ccc(C(F)(F)F)cc2Cl)ccc1[N+](=O)[O-]`, the Potency entry is “inactive”.

On to `CCC(C)(C)C1CCC(=O)CC1`, for which the Potency result is “inactive”.

As for `CO[Si](CCCS)(OC)OC`, the Potency entry is “inactive”.

Consider `CCCCCCCCCCCCCc1ccccc1`, for which the Potency result was “inactive”.

Regarding `CCO[Si](C)(C)OCC`, the Potency entry was “inactive”.

Regarding `CN(C)C(C)(C)CO`, the Potency entry was “inactive”.

Turning to `COC(=O)c1cc(Cl)cc(Cl)c1`, the Potency result was “inactive”.

Regarding `CCOC(=O)CC#N`, the Potency entry is “inactive”.

For `Cc1ccc(N/N=c2\c(=O)cc/c(=N\Nc3ccc(S(=O)(=O)O)cc3)c2=O)c(C)c1`, the Potency entry was “inactive”.

As for `OCCCS`, the Potency entry was “inactive”.

Consider `Cc1ccccc1N1C(=O)c2cc(S(N)(=O)=O)c(Cl)cc2NC1C` (stereo not drawn), for which the Potency result is “inactive”.

On to `CC/C=C\CCOC(C)=O`, for which the Potency entry was “inactive”.

In the case of `C=CC(=O)O`, the Potency result was “inactive”.

On to `C=C(C)C(=O)OCCOCC`, for which the Potency result is “inactive”.

Consider `CCCc1ccc(OC)cc1`, for which the Potency result was “inactive”.

With `CC(=O)OCC(C)OC(C)=O` (stereo not drawn), the Potency entry is “inactive”.

For `CCC(C)(C)C(=O)O`, the Potency entry was “inactive”.

Take `CC(=O)c1ccc[nH]1`: the Potency result is “inactive”.

As for `CCC=CC#N`, the Potency entry is “inactive”.

For the compound `C[C@]12CC[C@H]3C(=CCc4cc(O)ccc43)[C@@H]1CCC2=O`, the Potency result was “inactive”.

Turning to `Cc1cccn2c(=O)c(-c3nnn[nH]3)cnc12`, the activity change, negative = inhibition is -17.5% [at 23.8 µM] (inactive).

On to `C/C=C/C(=O)Oc1c(CCCCCC(C)C)cc([N+](=O)[O-])cc1[N+](=O)[O-]`, for which the Potency result was “inactive”.

With `OC1(c2ccc(Cl)cc2)CCNCC1`, the Potency entry was “inactive”.

Consider `NC(=O)Nc1ccc(Cl)c(Cl)c1`, for which the Potency entry is “inactive”.

The next assay has the same target. As to the kind of experiment: Acetylcholinesterase (AChE) small molecule antagonists: enzyme-based qHTS assay with human liver microsomes (AID 1347399). Also: nearly all actives have a fitted effect of over 60% in size. The settings on record: Potency: qHTS inhibition; outcome: qHTS inhibition; series mostly up to 115 µM. The gist of the method:
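Recombinant human AChE (50 mU/mL in the enzyme mix) and human liver microsomes (0.25 mg/mL final) were preincubated with compound and NADPH (0.25 mg/mL final) for 30 min at 37 C. Acetylthiocholine/DTNB was then added; thiocholine was read colorimetrically after 10 min at room temperature.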
In the case of `Clc1ccnc(Cl)n1`, the Potency result was “inactive”.

Regarding `CCCC(=O)C(CC)Sc1ccoc1C` (stereo not drawn), the Potency result was “inactive”.

Turning to `c1ccc(CNCc2ccccc2)cc1`, the Potency entry is “inactive”.

For `COC(=O)/C=C(/C)N`, the Potency result is “inactive”.

With `NNC(=O)CCCCC(=O)NN`, the Potency result is “inactive”.

With `C#C[C@]1(OC(C)=O)CC[C@H]2[C@@H]3CCC4=C/C(=N/O)CC[C@@H]4[C@H]3CC[C@@]21CC`, the Potency result is “inactive”.

Turning to `CC(=O)c1c(C)cc(C(C)(C)C)cc1C`, the Potency entry was “inactive”.

`C/C(=C\C(C)CC(C)CC(C)C)C1CC(=O)OC1=O` (stereo not drawn): the Potency result was “inactive”.

In the case of `CCCCCCCCCCCCCCCCCO`, the activity change, negative = inhibition is 3.32% [at 23.6 µM] (inactive).

As to `c1ccc(-c2nc[nH]c2-c2ccccc2)cc1`, the Potency entry is “inactive”.

For the compound `CN(C)CCc1c[nH]c2ccc(CS(=O)(=O)N3CCCC3)cc12`, the Potency entry is “inactive”.

In the case of `CC(C)c1ccc2c(c1)CC[C@H]1[C@](C)(CN)CCC[C@]21C`, the Potency entry was “inactive”.

Regarding `CC1=C(/C=C/C(C)=C/C=C/C(C)=C\C(=O)O)C(C)(C)CCC1`, the Potency entry is “inactive”.

`C1CCC2(CCCCO2)OC1`: the Potency result was “inactive”.

Turning to `Cc1occc(=O)c1OC(=O)C(C)C`, the Potency entry was “inactive”.

As for `CCOC(=O)COC(=O)c1cc(Oc2ccc(C(F)(F)F)cc2Cl)ccc1[N+](=O)[O-]`, the Potency result was “inactive”.

`CCC(C)(C)C1CCC(=O)CC1`: the Potency result is “inactive”.

Turning to `CO[Si](CCCS)(OC)OC`, the Potency result is “inactive”.

As for `CCCCCCCCCCCCCc1ccccc1`, the Potency entry is “inactive”.

With `CCO[Si](C)(C)OCC`, the Potency entry was “inactive”.

As to `CN(C)C(C)(C)CO`, the Potency entry was “inactive”.

For the compound `COC(=O)c1cc(Cl)cc(Cl)c1`, the Potency entry was “inactive”.

As for `CCOC(=O)CC#N`, the Potency entry is “inactive”.

As to `Cc1ccc(N/N=c2\c(=O)cc/c(=N\Nc3ccc(S(=O)(=O)O)cc3)c2=O)c(C)c1`, the Potency entry was “inactive”.

`OCCCS`: the Potency result is “inactive”.

For `Cc1ccccc1N1C(=O)c2cc(S(N)(=O)=O)c(Cl)cc2NC1C` (stereo not drawn), the Potency result was “inactive”.

`CC/C=C\CCOC(C)=O`: the Potency result is “inactive”.

Take `C=CC(=O)O`: the Potency entry was “inactive”.

Consider `C=C(C)C(=O)OCCOCC`, for which the Potency entry was “inactive”.

`CCCc1ccc(OC)cc1`: the Potency entry is “inactive”.

Consider `CC(=O)OCC(C)OC(C)=O` (stereo not drawn), for which the Potency result is “inactive”.

On to `CCC(C)(C)C(=O)O`, for which the Potency entry is “inactive”.

Take `CC(=O)c1ccc[nH]1`: the Potency entry was “inactive”.

As to `CCC=CC#N`, the Potency entry is “inactive”.

`C[C@]12CC[C@H]3C(=CCc4cc(O)ccc43)[C@@H]1CCC2=O`: the Potency result was “inactive”.

As for `Cc1cccn2c(=O)c(-c3nnn[nH]3)cnc12`, the activity change, negative = inhibition is -5.01% [at 23.6 µM] (inactive).

In the case of `C/C=C/C(=O)Oc1c(CCCCCC(C)C)cc([N+](=O)[O-])cc1[N+](=O)[O-]`, the Potency result was “inactive”.

In the case of `OC1(c2ccc(Cl)cc2)CCNCC1`, the Potency result was “inactive”.

In the case of `NC(=O)Nc1ccc(Cl)c(Cl)c1`, the Potency result was “inactive”.
